The values below come from the supplement of paper PMC6992640.

Common to all, as to experiment: cell viability (% of vehicle); higher = less cytotoxic
Common to all, as to details: 10 µM; 72 h

Assay [1] concerns HCI01 (cells of a triple-negative basal-like breast cancer xenograft).
The test system of assay [2] is HCI03 (cells of an ER-positive luminal breast cancer xenograft).
The test system of assay [3] is HCI09 (cells of a triple-negative luminal androgen receptor type breast cancer xenograft).
Assay [4] relates to HCI11 (cells of an ER-positive luminal breast cancer xenograft).
Assay [5] has as its system HCI13 (cells of an ER-positive luminal breast cancer xenograft).
Assay [6] deals with HCI16 (cells of a triple-negative basal-like breast cancer xenograft).
For assay [7], the system named is UCD52 (cells of a triple-negative basal-like breast cancer xenograft).
Assay [8] has as its system WHIM2 (cells of a triple-negative basal-like breast cancer xenograft).
For assay [9], the system named is WHIM30 (cells of a triple-negative basal-like breast cancer xenograft).

Each structure is given as a SMILES string. ± gives the standard deviation of the averaged measurements.
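Note: PDX cells carrying CMV promoter-driven luciferase, viability read as total photon flux per second by IVIS imaging following D-luciferin, vehicle control 0.1% DMSO.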

As for `CCOC(=O)C1=C(C)NC(C)=C(C(=O)OCC)C1c1ccccc1C=CC(=O)OC(C)(C)C` [Lacidipine], the cell viability in assay [1] was 107.7 ± 0.7; in [2], 98.1; in [3], 86.5 ± 9.8; in [4], 110; in assay [5] it was 88.7 ± 2.9; in assay [6] it was 85.7. Besides, the cell viability came to 77.1 ± 6.1 in [7], 99.8 ± 1.2 in assay [8] and 133 ± 3.9 in assay [9].
For the compound `CCN1CCCC1CNC(=O)c1cc(S(N)(=O)=O)ccc1OC` (configuration not stated) [Levosulpiride], the cell viability in assay [1] turned out to be 127 ± 9.1; in [2], 126; in assay [3], 99.33 ± 0.17; in [4], 98.2; in assay [5], 77.9 ± 5.7; in [6] it was 134. Moreover, the cell viability in assay [7] was 93.9 ± 1.6; in assay [8], 109 ± 7.3; in [9], 100 ± 7.4.
With `CCCCCOC(=O)Nc1nc(=O)n(C2OC(C)C(O)C2O)cc1F` (configuration not stated) [Capecitabine], the cell viability in [1] was 142 ± 26; in [2] it was 114; in assay [3], 139 ± 24; in assay [4], 124; in assay [5], 165 ± 25; in assay [6] it was 120. In addition, the values for the cell viability in assay [7], in assay [8] and in assay [9] were 112 ± 4, 108 ± 6.9 and 162 ± 33, respectively.
